# Results reported in PubChem BioAssay (NCATS).
# Records with an inconclusive call do not appear. Where a call stands in place of a potency, no number is given. A number with no mark means an inactive call. Active and inactive are the calls of the source. The call rests on the fitted dose curve; in most records, active means well fitted inhibition curve with a large enough effect; inconclusive means small, poorly fitted or top-dose-only effect; inactive means flat fitted curve, though single readings scatter.
# Columns and labels:
# [1] = qHTS profiling for inhibitors of Plasmodium falciparum proliferation (AID 504749); further: nearly all actives have a fitted effect of over 60% in size; details: P. falciparum in erythrocytes, SYBR Green DNA, 72 h
# Outline: (§1)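 Three-day growth assay of blood-stage parasites in erythrocytes (0.3% parasitemia, 2.5% hematocrit) at 37 C, 5% CO2, quantified by SYBR Green DNA staining after overnight detergent lysis.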
# 7G8 = assay: as above; details: P. falciparum in erythrocytes, SYBR Green DNA, 72 h; series mostly up to 28.7 µM
# Outline: as §1
# AA1029 = assay: as above; details: P. falciparum in erythrocytes, SYBR Green DNA, 72 h; series mostly up to 28.7 µM
# Outline: as §1
# AS120 = assay: as above; details: P. falciparum in erythrocytes, SYBR Green DNA, 72 h; series mostly up to 28.7 µM
# Outline: as §1
# C2A = assay: as above; details: P. falciparum in erythrocytes, SYBR Green DNA, 72 h; series mostly up to 28.7 µM
# Outline: as §1
# CP185 = assay: as above; details: P. falciparum in erythrocytes, SYBR Green DNA, 72 h; series mostly up to 28.7 µM
# Outline: as §1
# CP191 = assay: as above; details: P. falciparum in erythrocytes, SYBR Green DNA, 72 h; series mostly up to 28.7 µM
# Outline: as §1
# CP192 = assay: as above; details: P. falciparum in erythrocytes, SYBR Green DNA, 72 h; series mostly up to 28.7 µM
# Outline: as §1
# 3D7 = assay: as above; details: P. falciparum in erythrocytes, SYBR Green DNA, 72 h; series mostly up to 28.7 µM
# Outline: as §1
# ATS189 = assay: as above; details: P. falciparum in erythrocytes, SYBR Green DNA, 72 h; series mostly up to 28.7 µM
# Outline: as §1
# ATS95 = assay: as above; details: P. falciparum in erythrocytes, SYBR Green DNA, 72 h; series mostly up to 28.7 µM
# Outline: as §1
# CP194 = assay: as above; details: P. falciparum in erythrocytes, SYBR Green DNA, 72 h; series mostly up to 28.7 µM
# Outline: as §1
# [2] = at 28.7 µM (top of the series), parasite line A
# [3] = at 28.7 µM (top of the series), parasite line B
# [4] = at 12.8 µM (top of the series), parasite line A
# [5] = at 12.8 µM (top of the series), parasite line B
# Potency means the concentration at half of the fitted maximal effect.
Compound,"activity, negative = inhibition [1, 2]","activity, negative = inhibition [1, 3]",Potency (7G8),Potency (AA1029),Potency (AS120),Potency (C2A),Potency (CP185),Potency (CP191),Potency (CP192),Potency (3D7),Potency (ATS189),Potency (ATS95),Potency (CP194),Potency ([1]; parasite line A),Potency ([1]; parasite line B),"activity, negative = inhibition [1, 4]","activity, negative = inhibition [1, 5]"
O=C(CCCN1CCC(C(=O)c2ccc(F)cc2)CC1)c1ccc(F)cc1,-20.7%,15.1%,11.2 µM (active),inactive,inactive,inactive,inactive,2 µM (active),inactive,–,–,–,–,–,–,–,–
CN1C(C(=O)Nc2ccccn2)C(=O)c2sc(Cl)cc2S1(=O)=O (configuration not stated),8.71%,-14.1%,–,inactive,inactive,inactive,inactive,inactive,inactive,inactive,inactive,inactive,inactive,–,–,–,–
CSc1nc2cc(Oc3cccc(Cl)c3Cl)c(Cl)cc2[nH]1,–,–,8.91 µM (active),11.2 µM (active),11.2 µM (active),–,11.2 µM (active),3.98 µM (active),–,–,6.31 µM (active),8.91 µM (active),13.5 µM (active),3.98 µM (active),11.2 µM (active),–,–
CC1CCC(NC(=O)N(CCCl)N=O)CC1 (configuration not stated),9.36%,3.89%,–,inactive,inactive,inactive,inactive,inactive,inactive,inactive,inactive,inactive,inactive,–,–,–,–
CN1CCc2c(c3ccccc3n2Cc2ccccc2)C1,–,–,–,–,inactive,inactive,inactive,inactive,inactive,inactive,inactive,–,–,–,–,-0.349%,-7.12%
COC(=O)[C@@H](N)CS,-8.41%,10.4%,inactive,inactive,inactive,inactive,inactive,inactive,inactive,–,inactive,–,inactive,–,–,–,–
O=C1CCC(c2ccccc2)(C2CCN(Cc3ccccc3)CC2)C(=O)N1 (configuration not stated),7.2%,9.21%,–,inactive,inactive,inactive,inactive,inactive,inactive,inactive,inactive,inactive,inactive,–,–,–,–
O.O.O.O.O.O.O.O=S(=O)([O-])[O-].[Co+2],–,–,2.82 µM (active),8.91 µM (active),5.01 µM (active),12.6 µM (active),12.6 µM (active),8.91 µM (active),–,–,11.2 µM (active),5.01 µM (active),7.57 µM (active),11.2 µM (active),8.91 µM (active),–,–
CCSc1ccc2c(c1)N(CCCN1CCN(C)CC1)c1ccccc1S2,–,–,–,inactive,inactive,inactive,inactive,inactive,inactive,inactive,inactive,inactive,inactive,–,–,14.2%,7.58%
CCN(CC)CCOc1ccc2nc(N(C)C)sc2c1,2.07%,4.31%,inactive,inactive,inactive,inactive,inactive,inactive,inactive,–,inactive,inactive,inactive,–,–,–,–
Cc1c(C)c2c(c(C)c1OC(=O)CCC(=O)O)CC[C@@](C)(CCC[C@H](C)CCC[C@H](C)CCCC(C)C)O2,-10.9%,4.87%,–,inactive,inactive,inactive,inactive,inactive,inactive,–,inactive,inactive,inactive,–,–,–,–
O=C(CCCN1CCN2CCCC2C1)c1ccc(F)cc1 (configuration not stated),12%,7.07%,–,–,inactive,inactive,inactive,inactive,inactive,inactive,–,–,–,–,–,–,–
Oc1ccc(Cl)c2c1CCC2,6.7%,4.51%,–,inactive,inactive,inactive,inactive,inactive,inactive,inactive,inactive,inactive,inactive,–,–,–,–
O=C(OCc1ccccc1)c1ccc(O)cc1,10.7%,11.3%,–,inactive,inactive,inactive,inactive,inactive,inactive,inactive,inactive,inactive,inactive,–,–,–,–
NC(=O)CC[C@@H]1NC(=O)[C@H](Cc2ccccc2)NC(=O)[C@H](Cc2ccc(O)cc2)NC(=O)[C@@H](N)CSSC[C@@H](C(=O)N2CCC[C@H]2C(=O)N[C@@H](CCCN=C(N)N)C(=O)NCC(N)=O)NC(=O)[C@H](CC(N)=O)NC1=O,1.66%,-0.62%,–,inactive,–,inactive,inactive,–,inactive,inactive,–,inactive,inactive,–,–,–,–
O=C1c2ccccc2CN2C(=O)c3ccccc3CN12,–,–,inactive,inactive,inactive,inactive,inactive,inactive,inactive,inactive,inactive,inactive,inactive,–,–,–,–
OCc1ccccc1,–,-27.8%,2.82 µM (active),inactive,–,inactive,inactive,–,inactive,–,–,–,inactive,–,–,–,–
C[C@H](CCC(=O)O)[C@H]1CC[C@H]2[C@@H]3CC[C@@H]4C[C@H](O)CC[C@]4(C)[C@H]3C[C@H](O)[C@]12C,0.235%,–,inactive,inactive,inactive,inactive,inactive,inactive,inactive,inactive,inactive,inactive,inactive,–,–,–,–
